For one assay, the system named is CDK4-cyclinD3. As to conditions: concentration: 1 μM, replicates: in singlicate; n = 1.
Another assay deals with CDK4. Particulars: concentration: 1 μM, replicates: in singlicate, n = 1.
The test system of a further assay is CDK5. As to conditions: concentration: 1 μM, replicates: in singlicate; n = 1.
A further assay has as its system CDK7. As to conditions: concentration: 1 μM, replicates: in singlicate, n = 1.
Another assay has as its system CDK8. As to conditions: concentration: 1 μM, replicates: in singlicate, n = 1.
Another assay has as its system CDK9. As to conditions: concentration: 1 μM, replicates: in singlicate; n = 1.
Another assay concerns CDKL1. Particulars: concentration: 1 μM, replicates: in singlicate, n = 1.
A further assay deals with CDKL2. As to conditions: concentration: 1 μM, replicates: in singlicate, n = 1.
For a further assay, the system named is CDKL3. As to conditions: concentration: 1 μM, replicates: in singlicate, n = 1.
In the next assay the test system is CDKL5. As to conditions: concentration: 1 μM, replicates: in singlicate; n = 1.

The results in this text go back to paper PMC5540273 (PLoS ONE, 2017).

The structures appear in SMILES notation. “And” between values parts separate entries of the source, which are not always exact repeats. Equal entries are not always repeated. Where two headings read alike, the source gives them in different places.
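Further: KINOMEscan kinase panel screen.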

For `Cc1c2ccc(N(C)c3ccnc(Nc4cccc(S(N)(=O)=O)c4)n3)cc2nn1Cc1ccccc1.Cl.Cl` [GW787226], the “%Inh” value came out at 0% in the assay with CDK4-cyclinD3; 2% with CDK4; 0% in the assay on CDK5; 3% in the assay on CDK7; 0% in the assay on CDK8; 3% with CDK9. The “%Inh” value in the assay with CDKL1 is reported as 0%; in the assay with CDKL2, 39%; with CDKL3, 10%; with CDKL5 it was 0%.
Take `Cn1cc(-c2ccc3c(c2)CCN3C(=O)Cc2ccccc2Cl)c2c(N)ncnc21` [GSK2608885]: the “%Inh” value was determined as 0% with CDK4-cyclinD3; 22% in the assay on CDK4; 0% in the assay on CDK5; 1% in the assay on CDK7; 7% in the assay with CDK8; 0% with CDK9. Further, the “%Inh” value in the assay on CDKL1 came out at 0%; in the assay on CDKL2 it was 17%; with CDKL3, 0%; in the assay on CDKL5, 10%.
Turning to `Cl.Cl.Cl.Fc1ccc(-c2ncn(C3CCNCC3)c2-c2ccnc(Nc3ccccc3)n2)cc1` [SB-238039], the “%Inh” value in the assay with CDK4-cyclinD3 is 0%; in the assay on CDK4 (1 µM), 18% and 19%; with CDK5, 0%; with CDK7 (1 µM), 19% and 33%; in the assay on CDK8 (1 µM), 49% and 19%; in the assay on CDK9, 0%. The “%Inh” value in the assay on CDKL1 (1 µM) is 34% and 37%; in the assay with CDKL2 (1 µM), 0% and 29%; with CDKL3 (1 µM), 5% and 15%; with CDKL5, 0%.
As to `O=C(NCCCN1CCOCC1)c1cccc(Nc2nccc(Nc3ccc(Oc4ccccc4)cc3)n2)c1` [GW663929], the “%Inh” value with CDK4-cyclinD3 is given as 0%; with CDK4 it was 16%; with CDK5, 0%; in the assay with CDK7, 20%; in the assay on CDK8 it was 34%; in the assay on CDK9, 19%. In addition, the “%Inh” value was found to be 5% in the assay on CDKL1, 28% in the assay on CDKL2, 0% in the assay on CDKL3 and 0% with CDKL5.
